{
  "source": "PubChem BioAssay (NCATS)",
  "note": "Results filed as inconclusive are left out. Entries that show only a call come without a potency. Activity calls are given as the source filed them. Calls follow the shape of the dose curve; as a rule, active = well fitted cell-killing curve with a large enough effect; inconclusive = small, poorly fitted or top-dose-only effect, or effect the other way; inactive = flat fitted curve, though single readings scatter. Where a SMILES comes first, the peptide text is derived from it. Bridges are numbered along the chain shown (N, C = ends). [ ]: non-standard residue; d: D form. The star is where a group is joined. X1 = CCC(C)C(N)C1=NC(C(=O)*)CS1; dOrn = NCCC[C@@H](N)C(=O)O",
  "data": [
    {"test_system": "JEG-3", "test": "Primary qHTS to identify gynecologic anti-cancer compounds using libraries of approved drugs and bioactive compounds (AID 1345084); also: nearly all actives have a fitted effect of over 55% in size", "conditions": "Gynecologic cancer cell panel viability, ATPlite luminescence, 48 h; series mostly up to 57.5 µM", "in_short": "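Five-point cytotoxicity, 48 h drug exposure at 37 C, 5% CO2, on cells seeded 16 h beforehand. ATP content read by ATPlite luminescence.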", "values": [
      {"smiles": "COc1c(OC2OC(CO)C(O)C(O)C2O)ccc(O)c1C(=O)OCc1ccccc1O[C@@H]1O[C@H](CO)[C@@H](O)[C@H](O)[C@H]1O", "note": "(stereo partly specified)", "Potency": "inactive"},
      {"smiles": "CC1CCC2(C)C(CC(O)C(O)C23CO3)C1(C)CCC1=CC(=O)OC1O", "note": "(stereo unspecified)", "Potency": "inactive"},
      {"smiles": "CCC(C)C(N)C1=NC(C(=O)N[C@@H](CC(C)C)C(=O)N[C@H](CCC(=O)O)C(=O)N[C@H](C(=O)N[C@H]2CCCCNC(=O)[C@H](CC(N)=O)NC(=O)[C@@H](CC(=O)O)NC(=O)[C@H](Cc3cnc[nH]3)NC(=O)[C@@H](Cc3ccccc3)NC(=O)[C@H]([C@@H](C)CC)NC(=O)[C@@H](CCCN)NC2=O)[C@@H](C)CC)CS1", "note": "(stereo partly specified) (X1-L[dE]IK[dOrn]I[dF]H[dD]N; lactam 4-C)", "Potency": "inactive"},
      {"smiles": "C[C@@]12C[C@]3(O)O[C@H](O1)[C@]1(COC(=O)c4ccccc4)[C@H]3C[C@@]12O[C@@H]1O[C@H](COC(=O)c2ccccc2)[C@@H](O)[C@H](O)[C@H]1O", "Potency": "inactive"},
      {"smiles": "C=CC1C(O[C@@H]2O[C@H](CO)[C@@H](O)[C@H](O)[C@H]2O)OC=C(C(=O)OC)C1Cc1nccc2c1[nH]c1ccccc12", "note": "(stereo partly specified)", "Potency": "inactive"},
      {"smiles": "Cc1c(-c2ccnn2C)cc(C(=O)NCc2ccc(S(C)(=O)=O)cn2)c(=O)n1-c1cccc(C(F)(F)F)c1", "Potency": "inactive"},
      {"smiles": "CCOc1ccc(C(Nc2ccccn2)c2ccc3ccc(C)nc3c2O)cc1C", "note": "(stereo unspecified)", "Potency": "inactive"},
      {"smiles": "CC(=O)c1c(O)cc2c(c1C)C(=O)CC(O)C2", "note": "(stereo unspecified)", "Potency": "inactive"},
      {"smiles": "O=C(/C=C/c1ccc(O)cc1)OCC1=CC2OC(=O)C3=CO[C@@H](O[C@@H]4O[C@H](CO)[C@@H](O)[C@H](O)[C@H]4O)[C@H]1[C@@H]32", "note": "(stereo partly specified)", "Potency": "inactive"},
      {"smiles": "CCC1CC2C(C)=CC3CCCCC3C2(C)C2(OC(=O)C(C)(O)OC2=O)O1", "note": "(stereo unspecified)", "Potency": "inactive"},
      {"smiles": "CC12CCC3C(C)(C)C(O)CCC3(C)C1Cc1c(oc(C(=O)O)cc1=O)O2", "note": "(stereo unspecified)", "Potency": "inactive"}
    ]}
  ]
}
